# Source: ChEMBL document CHEMBL3988442, “University of Dundee, Small-Polar-MMV Screening Library” (2021)
# Hit rate of the full screen: of about 48,000 compounds, about 13,000 (27%) showed an effect of 50% or more. Some of the results follow.
# Tested on: Wolbachia pipientis
# Test: Anti-Wolbachia Cell-Based Screen
# Format: functional
# Parameters: scale not given: in the data most compounds retested in dose-response had high values
# Conditions: 5 µM
row,Structure (SMILES),Percent Effect [%]
1,Cc1cccc(CN2CC3C[C@]3(NC(=O)c3cccc(F)c3)C2)n1.O=C(O)C(F)(F)F (stereo partly specified),-4.676
2,CN(C)[C@@H]1CN(C(=O)Cc2cccs2)[C@@H]2CCCO[C@H]12.O=C(O)C(F)(F)F,115.4
3,Cl.Cl.c1ccc(CN2CCOC3CNCC[C@H]32)cc1 (stereo partly specified),-10.82
4,O=C(O)C(F)(F)F.c1ccc(NC[C@@H]2CCC[C@@H]3CN(Cc4nccs4)C[C@@H]32)nc1,-15.69
5,COc1ccc(CNC(C)Cn2cccn2)cc1OC (stereo unspecified),104.4
6,CN(C)C(=O)C1CCC2(CCNCC2)C1.O=C(O)C(F)(F)F (stereo unspecified),-33.97
7,O=C(O)C(F)(F)F.O=C(O)C(F)(F)F.c1cnc(N2CC[C@@H]3CN(Cc4ccncc4)CCO[C@@H]3C2)nc1,-13.84
8,CCc1nc(CN2CCCN(C(=O)Cc3cccs3)CC2)cs1,-3.679
9,Fc1ccccc1CO[C@@H]1C[C@H]2CN(c3ncccn3)CCN2C1.O=C(O)C(F)(F)F,-0.171
10,COc1ncccc1CN1C[C@H]2CCN(C(C)C)C[C@H]2C1.O=C(O)C(F)(F)F.O=C(O)C(F)(F)F,108.8
11,O=C(O)C(F)(F)F.O=C(O)C(F)(F)F.c1cnc(NC[C@H]2OC[C@@H]3CCN(Cc4ccsc4)C[C@@H]32)nc1,103.6
12,Cc1n[nH]c2c1C(c1cnn(C)c1)SCC(=O)N2 (stereo unspecified),12.5
13,CC(C)(C)n1cc(C2=CCN(CCNC(=O)c3ccccc3)CC2)cn1,-2.502
14,CC1CCN(C[C@H]2CN3CC[C@H]2C[C@@H]3CNC(=O)c2ccco2)CC1,-5.154
15,COCCN1CCC12CCN(c1ncccn1)C2.O=C(O)C(F)(F)F (stereo unspecified),-0.9151
16,CC(C)(C)n1ncc2c1NC(=O)CSC2c1ccsc1 (stereo unspecified),129
17,O=C(Nc1cc(C(F)(F)F)c[nH]c1=O)C1CCCN1 (stereo unspecified),84.36
18,Cc1noc(C)c1CN1C[C@@H]2CN(C(=O)c3cnccn3)C[C@@H]2C1.O=C(O)C(F)(F)F,12.22
19,CC[C@H]1CN2CC[C@H]1C[C@@H]2CNCc1ccc(OC)cc1,-6.876
20,N#Cc1ccc(S(=O)(=O)NCCn2ccnc2)cc1Cl,-8.716
21,COC[C@]12COC[C@H]1CN(Cc1ccc3ccccc3n1)C2.O=C(O)C(F)(F)F.O=C(O)C(F)(F)F,-16.09
22,Cc1nc(CN2CCO[C@@H]3CC(COc4ccccn4)C[C@H]32)cs1.O=C(O)C(F)(F)F.O=C(O)C(F)(F)F (stereo partly specified),94.34
23,CSc1nccc(N2CCN(C)C3(CCNC(=O)CC3)C2)n1 (stereo unspecified),-8.805
24,CN1CCCCC1c1ccc(-n2ccnc2)nc1 (stereo unspecified),128

row,Structure (SMILES),Percent Effect [%]
1,CO[C@H]1CCN(Cc2ccccn2)[C@@H]2CN(Cc3ccco3)C[C@H]12.O=C(O)C(F)(F)F.O=C(O)C(F)(F)F.O=C(O)C(F)(F)F,-3.065
2,COCCN1CCC12CCN(C(=O)c1ccc(C)nc1)C2.O=C(O)C(F)(F)F (stereo unspecified),107.4
3,Cc1nc(C(=O)N[C@H]2COC[C@@H]2N2CCCCC2)cs1,100.8
4,CCOC(C)c1noc(CN(C)C(=O)C2C(C)(C)C2(C)C)n1 (stereo unspecified),12.97
5,O=C(O)C(F)(F)F.c1ccc(NC[C@@H]2CCC[C@@H]3CN(Cc4cc[nH]n4)C[C@@H]32)nc1,-6.028
6,CC(Cn1cccn1)NCc1csc2c1CCCC2 (stereo unspecified),12.25
7,CCCS(=O)(=O)N1CCc2c(COCC)cncc2C1.O=C(O)C(F)(F)F,0.2019
8,CC(C)CN1C[C@H]2C[C@H](C(=O)NCc3cccnc3)[C@@H](C1)O2,-10.23
9,COC1CCC[C@@H]2CN(Cc3csc(C)n3)C[C@H]12.O=C(O)C(F)(F)F (stereo partly specified),-10.37
10,Cc1ccc(O[C@@H]2C[C@H]3CN(c4ncc(F)cn4)CCN3C2)cc1.O=C(O)C(F)(F)F.O=C(O)C(F)(F)F,83.44
11,CNC(=O)CN1CCOCC2(CCCN(Cc3cccnc3)C2)C1.O=C(O)C(F)(F)F.O=C(O)C(F)(F)F.O=C(O)C(F)(F)F (stereo unspecified),-4.883
12,Cc1ccc([C@]2(O)CC[C@H]3CN(Cc4cccnc4)C[C@H]32)nc1,129.8
13,Cc1cccc(CN2CC3C[C@]3(NC(=O)c3ccco3)C2)n1 (stereo partly specified),-15.21
14,CC(NC(=O)CN1CCCC1=O)c1ccc(Cl)s1 (stereo unspecified),-9.497
15,Cc1nc(CN2CCOC3(CCCC3)C2)oc1C,98.63
16,O=C1CO[C@H]2CN(C3CCOCC3)C[C@H]2N1Cc1ccncc1,-21.59
17,CNC(=O)CN1C(=O)CCC12CCCN(Cc1ccccn1)C2 (stereo unspecified),-6.812
18,O=C(O)C(F)(F)F.O=C(O)C(F)(F)F.O=C1N(c2cccnc2)CCC12CCCN(Cc1ccoc1)C2 (stereo unspecified),-1.124
19,O=C(O)C(F)(F)F.O=C(O)C(F)(F)F.O=C(O)C(F)(F)F.c1cnc(NC[C@H]2OC[C@@H]3CCN(Cc4cccnc4)C[C@@H]32)nc1,106.3
20,O=C(c1cnc(-c2ccccc2)s1)N1CCC2(CC1)OCCO2,-4.517
21,Cn1c(=O)n(C)c2cc(C3SCC(=O)Nc4ccsc43)ccc21 (stereo unspecified),27.99
22,O=C(O)C(F)(F)F.O=C(O)C(F)(F)F.c1cncc(COCC2CC[C@H]3[C@H]2OCCN3Cc2ccoc2)c1 (stereo partly specified),109.4
23,CN(C)c1nccc(N2CCO[C@H]3CN(Cc4ccco4)C[C@H]32)n1,68.55
24,Cc1cccc(CN2C[C@@H]3OCCN(S(=O)(=O)N(C)C)[C@@H]3C2)n1,2.928

row,Structure (SMILES),Percent Effect [%]
1,COCC1CC2(CCN(c3ccc(C)nn3)CC2)CN1C(C)C.O=C(O)C(F)(F)F (stereo unspecified),99.94
2,Cc1nc(CN2CCOC3(CCCC3)C2)no1,71.5
3,O=S1(=O)N(c2ccccc2)C[C@@H](O)[C@]12CCNC2,103.1
4,Cc1oncc1C(=O)N[C@@H]1CN(CC2CC2)C[C@@H]2CCCO[C@@H]21.O=C(O)C(F)(F)F,91.11
5,COc1cc(CNC(C)Cn2cccn2)cc(Cl)c1OC.Cl (stereo unspecified),86.44
6,CN1CCN(Cc2ccco2)Cc2cccnc21,10.4
7,CC(C)C(=O)N1CCCC2(CCCN2Cc2cccnc2)C1 (stereo unspecified),-11.99
8,CCN1CCOCC2(CCCN(C(=O)c3conc3C)C2)C1.O=C(O)C(F)(F)F (stereo unspecified),89.52
9,CNS(=O)(=O)CC(=O)NC(C)Cc1ccc(Br)cc1 (stereo unspecified),-6.603
10,Cn1cc(CN2CC[C@H]3CO[C@H](CNc4ncccn4)[C@H]3C2)cn1.O=C(O)C(F)(F)F.O=C(O)C(F)(F)F,-23.96
11,O=C(N1CCCO1)[C@@]12CCO[C@@H]1CCN(Cc1ccccn1)C2.O=C(O)C(F)(F)F.O=C(O)C(F)(F)F,114.4
12,COc1ccccc1CC(C)N(C)CCS(C)(=O)=O (stereo unspecified),-4.195
13,COc1cccc(CC(C)NC(=O)NCc2ccn(C)c2)c1 (stereo unspecified),-0.6382
14,Cc1cccc(CN2C[C@@H](NC(=O)C3CCC3)[C@H]3COC[C@H]32)n1,5.905
15,Nc1ncccc1CN1C[C@@H]2CC[C@H](C1)N(CC1CC1)C2=O,7.202
16,Cc1cc(C)c(CNc2ncnc3ccsc23)c(=O)[nH]1,1.6
17,CCOCc1nc2c(c(N3CCN4CCCC4C3)n1)CCNCC2 (stereo unspecified),3.786
18,O=C(NCC(=O)N1CCC2(CC1)OCCO2)c1ccoc1,92.23
19,Cc1cccc(CN2C(=O)C[C@H]3[C@@H]2CCN3Cc2cccs2)n1.O=C(O)C(F)(F)F.O=C(O)C(F)(F)F,4.955
20,C[C@@H]1C[C@H]2CN(Cc3nccs3)C[C@H]2O1.O=C(O)C(F)(F)F,-5.34
21,O=C(N1CCOCC1)[C@@]12CCO[C@@H]1CCN(Cc1ccncc1)C2.O=C(O)C(F)(F)F.O=C(O)C(F)(F)F,97.63
22,CC(C)N1[C@H](Cn2cncn2)C[C@@H]2CNCC[C@@H]21.Cl.Cl,-6.101
23,Cc1nc(CC(=O)N2CCCC[C@H](N(C)C)C2)cs1,105.8
24,Cc1ccc(N2CC[C@@H]3CN(Cc4cc[nH]n4)C[C@@H]3C2)nn1.O=C(O)C(F)(F)F,-9.951

row,Structure (SMILES),Percent Effect [%]
1,COCCN1CCO[C@H]2[C@H](OCc3cccc(C)n3)CC[C@@H]21,8.918
2,Cc1ncsc1CN1C[C@@H](OCc2ccncc2)[C@H]2OCCC[C@H]21.O=C(O)C(F)(F)F.O=C(O)C(F)(F)F,-3.825
3,NC(=O)CN1CCCN(C(=O)Cc2ccc3ccccc3c2)CC1,-1.177
4,COc1ncccc1CN1CC[C@H]2[C@H]1CCN2CCN(C)C.O=C(O)C(F)(F)F.O=C(O)C(F)(F)F.O=C(O)C(F)(F)F.O=C(O)C(F)(F)F,-2.708
5,CCN(CC)C[C@H]1CN2CC[C@H]1C[C@@H]2CNC(=O)Nc1ccsc1,12.78
6,Cc1cccc(CN2CCO[C@H]3[C@H](Oc4ccccn4)CC[C@@H]32)n1.O=C(O)C(F)(F)F.O=C(O)C(F)(F)F.O=C(O)C(F)(F)F,-5.124
7,O=C(c1ncccn1)N1C[C@@H]2CN(CC3CC3)CCO[C@@H]2C1,-1.954
8,O=C(O)C(F)(F)F.O=C(O)C(F)(F)F.O=C(O)C(F)(F)F.O=C1N(c2cccnc2)CCC12CCCN(Cc1cccnc1)C2 (stereo unspecified),-3.646
9,Cn1cc(C2SCC(=O)Nc3c2cnn3C(C)(C)C)cn1 (stereo unspecified),109.1
10,CC(C)NC1CC2(CCNCC2)c2cc(F)ccc21.Cl.Cl (stereo unspecified),1.689
11,OCCN1CCOC2(CCCN(c3ncccn3)C2)C1 (stereo unspecified),10.98
12,CC(C)c1cc(CN2CCNCC2)no1,116.8
13,O=C(NC[C@H]1C[C@@H]2CCN1C[C@@H]2CN1CCCC1)c1ccco1,7.038
14,CCN1CCN(Cc2nc(C)no2)CC1,8.697
15,Cc1noc(C)c1CN1CCOC2(CCCN(c3nncs3)C2)C1.O=C(O)C(F)(F)F (stereo unspecified),-6.2
16,Cc1cccnc1CC(C)NC1CCSCC1 (stereo unspecified),-10.51
17,c1ccc(CN2CCN3C[C@H](Oc4cccnc4)C[C@H]3C2)nc1,-1.108
18,CC(=O)c1cn(CC(=O)N2CCC3(CC2)OCCO3)c2ccccc12,-19.35
19,Cc1c(CN2CCCC(C(=O)c3ccccc3)C2)cc(C#N)n1C (stereo unspecified),-33.94
20,O=C(C[C@@H]1COC[C@H]2CN(Cc3cccnc3)C[C@@H]12)N1CCCC1.O=C(O)C(F)(F)F.O=C(O)C(F)(F)F,109.1
21,CC(C)N(C)Cc1cncc2c1CCN(CC(=O)N(C)C)C2.Cl.Cl.Cl,105.8
22,Cc1nc(CN2CCN3C[C@H](Oc4cncnc4)C[C@H]3C2)cs1.O=C(O)C(F)(F)F.O=C(O)C(F)(F)F,123.6
23,CC(C)Oc1ccc(C(O)CNCc2ccccc2C(F)(F)F)cc1 (stereo unspecified),-32.82
24,CCS(=O)(=O)c1nnc([C@@H](N)Cc2ccccc2)o1,144
